This passage reports activation (% of control) results from PubChem BioAssay AID932 (The Scripps Research Institute Molecular Screening Center, 2007).

Screen size: about 200,000 compounds; about 5,100 (2.5%) were called active. Shown is part of a subset that was picked to be rich in actives. A number with no mark means an inactive call.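 How the source made its calls: active means activation above the screen-wide mean activation plus 3 SD (cut at about 130% in these data); inactive means the rest.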

A short description of this experiment: STAT1 signaling activators, primary screen, cell-based, HTS, luciferase reporter (AID 932).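 Further: raw ratio to IFN-gamma control signal so 100% means no change and 0% no light.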 The note with it: NIH 3T3 STAT1-luciferase reporter, IFN-gamma, luminescence; at 5.5 µM; active compounds read high; 100% = IFN-gamma alone, no compound. In general terms: In a reporter assay the amount or activity of a reporter protein is the signal.
Regarding `O=C(NC1CC1)c1ccc(-c2ccccc2)cc1`, the activation (% of control) was 131% (active). Consider `Cn1c(SCc2c(F)cccc2Cl)nnc1-c1cnccn1`, for which the activation (% of control) is 130% (active). As for `COc1cc(OC)cc(-c2nnc(SCC(=O)Nc3ccc(C(=O)O)cc3)s2)c1`, the figure is 92.8%. To `CCCOc1ccc(NC(=O)C2OC3OC(C)(C)OC3C3OC(C)(C)OC23)cc1` (stereo not given) belongs 95.5%; to `CCOC(=O)c1ccc(NC(=O)c2cc(=O)[nH]c3ccccc23)cc1`, 102%; to `Cc1ccc(-n2c(C)cc(/C=C(\C#N)C(=O)NCC3CCCO3)c2C)cc1` (stereo not given), 140% (active). With `COCCN(CCOC)C(=S)Nc1ccccc1Cl`, the activation (% of control) was 91.7%. To `CN(C)CCCCCN(C)Cc1cc2ccccc2o1` belongs 91.6%. For `O=C(Nc1ccc(Cl)cn1)c1ccc2c(c1)OCCO2`, the activation (% of control) is 74.1%. As for `CCc1ccc(NC(=O)N2CCN(c3ccccc3)CC2)cc1`, the figure is 109%; as for `CC(NC(=O)Nc1ccc2c(c1)OCO2)c1ccncc1` (stereo not given), 97.9%; as for `Cn1c(=O)n(Cc2ccco2)c(=N)c2c3c(sc21)CCCC3`, 103%. To `COc1ccc(Nc2nc(-c3ccccc3)cs2)cc1` belongs 142% (active); to `Cc1cc(O)c(NC(=O)c2ccc(C)c([N+](=O)[O-])c2)cc1C`, 103%. To `CN(C(=O)COc1ncnc2c1cnn2-c1ccccc1)C1CCCCC1` belongs 94.4%; to `CCN(CC)C(=O)C(=O)Nc1cccc(Br)c1`, 129% (active).

As for `O=C(Nc1ccc2c(c1)CCC2)c1ccc(Br)s1`, the activation (% of control) was 165% (active). To `CCOc1ccc2nc(Nc3nc4ccc(NC(C)=O)cc4s3)sc2c1` belongs 106%; to `CCC(CC)c1nnc(NC(=O)c2nn(C)c(=O)c3ccccc23)s1`, 102%; to `Cn1cc(CN2CCC(C(O)CCc3ccccc3)CC2)c(-c2ccccc2F)n1` (stereo not given), 97.4%. For the compound `CCCCN(CC)C(=S)Nc1ccc2nc3n(c(=O)c2c1)CCCCC3`, the activation (% of control) is 91%. As for `Cc1cc(/C=C2/C(=N)N3C(=NC2=O)SN=C3S(C)(=O)=O)c(C)n1-c1ccccc1`, the figure is 107%; as for `CCCCSc1nc2ccccc2[nH]1`, 121%.

As to `COc1ccc(S(=O)(=O)N2CCN(C(=O)c3cc(C)oc3C)CC2)cc1`, the activation (% of control) was 90.8%. As for `CCN(CC)CC(=O)Nc1sc2c(c1C(=O)c1ccccc1C)CCC2`, the figure is 100%; as for `Clc1cccc(CN2COc3c(cc(Cl)c4cccnc34)C2)c1`, 94.3%. Consider `Cc1ccc(C)n1NC(=O)c1ccc([N+](=O)[O-])cc1`, for which the activation (% of control) was 97.7%.

As for `CN(C)c1ccnc(Nc2ccc(F)cc2)c1C#N`, the activation (% of control) is 98.2%. Consider `COc1cccc(/C(C)=N/Nc2ncc(Cl)cc2Cl)c1`, for which the activation (% of control) is 126%.

With `Cc1cc(C)c(C#N)c(N2CCC(C(N)=O)CC2)n1`, the activation (% of control) was 98.4%.

Turning to `CCOC(=O)c1sc(=NC(=O)/C=C/c2cccs2)n(C)c1C`, the activation (% of control) was 140% (active). To `CNC(=O)NC(=O)CSc1nnc(-c2ccc(F)cc2)n1CC1CCCO1` (stereo not given) belongs 103%.

With `CC(C)(C)NC(=O)NC(=O)COC(=O)C1(C)CC1(Cl)Cl` (stereo not given), the activation (% of control) is 104%. As for `NC(=O)Cc1ccc2sc(-c3ccccc3)nc2c1`, the figure is 180% (active); as for `CCOC(=O)N1CCN(c2cc(C)c([N+](=O)[O-])cc2F)CC1`, 77.6%; as for `N#Cc1c(NC(=O)C2CC(Cl)=CCC2C(=O)O)sc2c1CCCCC2` (stereo not given), 103%. Regarding `CCN1CCN(C(C(=O)NC2CCCC2)c2cc3c(cc2[N+](=O)[O-])OCO3)CC1` (stereo not given), the activation (% of control) is 107%. Turning to `Cc1n[nH]c(=S)n1/N=C/c1ccc(Br)o1`, the activation (% of control) is 104%. To `COc1ccc(C(=O)CSc2nnnn2C)c(OC)c1` belongs 107%; to `N/C(=N\OC(=O)CC1CCCCC1)c1ccccc1`, 116%; to `CC1CCN(C(=S)c2ccc(-c3ccc(Cl)cc3Cl)o2)CC1`, 85.7%. As for `CCCCOc1ccc(-c2nnc(-c3ccco3)o2)cc1`, the figure is 130% (active); as for `CCc1nnc(NC(=O)CSc2nc(SC)ns2)s1`, 101%. As for `COc1cc(OC)cc(C(=O)N[C@H](C(=O)Nc2nc3ccccc3[nH]2)C(C)C)c1`, the figure is 96.1%; as for `c1ccc(-n2ncc3c(N4CCCC4)ncnc32)cc1`, 115%; as for `COc1cccc(OCC(=O)NNC(=O)c2cnccn2)c1`, 98.7%.

Turning to `CCCNC(=O)c1ccc(Cl)c(Cl)c1`, the activation (% of control) is 98.4%. In the case of `OCCNc1nc2ccccc2[nH]1`, the activation (% of control) was 104%. In the case of `Cc1cc2nc(SCCN3CCOCC3)[nH]c2cc1C`, the activation (% of control) is 152% (active). To `O=C(Nc1ccc(Oc2ccccc2)cc1)c1ccco1` belongs 132% (active). Regarding `COCCCNC(=S)N1CCCC(c2nc3cc(C)c(C)cc3[nH]2)C1` (stereo not given), the activation (% of control) was 140% (active). As for `Cc1cccc(-n2c(C)cc(/C=N/NC(N)=S)c2C)c1`, the figure is 110%; as for `CCSc1sc(CC)cc1C=O`, 107%; as for `Cc1ccc(C(=O)CNc2ccc(F)cc2)cc1`, 111%.

Consider `Cc1nn(-c2ccccc2)c2c1C(c1cccc([N+](=O)[O-])c1)N(c1ccccc1)C(=O)N2` (stereo not given), for which the activation (% of control) is 97.4%. As for `O=C(Cc1cccc2ccccc12)NCCC1=CCCCC1`, the figure is 101%; as for `CCCCc1ccc(NC(=S)NCCCN2CCOCC2)cc1`, 96.5%. As for `CC1CCC(NC(=O)C2c3ccccc3C(=O)N2Cc2ccc3c(c2)OCO3)CC1` (stereo not given), the figure is 89.6%; as for `CN(C(=O)CSc1nncc2ccccc12)C1CCCCC1`, 131% (active); as for `COc1ccc(-c2csc(NC(=O)COC(=O)Cc3ccc(Cl)cc3Cl)n2)cc1`, 112%. As for `c1c2c(cc3sc(N4CCCCC4)nc13)OCCO2`, the figure is 56.4%. For `Cc1ccccc1-n1cc(CNC(=O)CC2C(=O)NCCN2C/C=C/c2ccccc2)cn1` (stereo not given), the activation (% of control) was 100%. To `CCOc1ccc2cc(C#N)c(SCC(=O)OC)nc2c1` belongs 150% (active).

For the compound `N#CCSc1nc2ccc(N3CCOCC3)cc2c(=O)n1CCc1ccccc1`, the activation (% of control) is 102%. To `COc1ccc(/C=N/NC(=O)CNC(=O)c2ccc(S(=O)(=O)N3CCCC3)cc2)c(OC)c1` belongs 99.5%; to `O=c1oc(-c2ccco2)nc2sc3c(c12)CCCCC3`, 110%. Regarding `O=C(NCCC1=CCCCC1)c1ccc(Cl)c([N+](=O)[O-])c1`, the activation (% of control) is 110%.

Consider `CC(C)(C)C(=O)NCCCNc1ccc([N+](=O)[O-])cc1`, for which the activation (% of control) was 112%. To `COc1cc(NC(=O)c2cccs2)ccc1NC(=O)c1ccccc1Cl` belongs 109%; to `O=C(Nc1ccccc1)c1ccc2nsnc2c1`, 113%.

As to `O=C(O)c1ccc(NC(=O)c2cccs2)cc1`, the activation (% of control) was 98.1%.

On to `COc1cccc(C(=O)Nc2cccnc2)c1OC`, for which the activation (% of control) is 96.6%. As for `Nc1ccc(SCCN2C(=O)c3ccccc3C2=O)cc1`, the figure is 129% (active). As to `c1ccc(-c2noc(-c3cccs3)n2)nc1`, the activation (% of control) was 104%.

In the case of `CCn1c(/C=C/c2ccc([N+](=O)[O-])o2)nc2ccccc2c1=O`, the activation (% of control) was 182% (active). To `O=C(COC(=O)c1ccc2c(c1)OCCO2)NCc1ccccc1` belongs 101%.

As to `Cc1ccc(-n2nc3cc(C)c(NC(=O)c4cccnc4)cc3n2)cc1`, the activation (% of control) was 118%. Take `C/C(=N\NS(=O)(=O)c1ccc(Cl)cc1)c1ccc(NC(=O)c2ccco2)cc1`: the activation (% of control) is 142% (active). To `O=C(OCc1ccc(Br)cc1)c1cccc(-c2nnc(-c3ccccc3)o2)c1` belongs 112%; to `CCN(c1ccc(NC(=O)COC(=O)CCc2nc3ccccc3n2-c2ccccc2)cc1)C(C)C`, 99.5%; to `N#CCC(=O)N/N=C/c1ccc(SCC(=O)Nc2ccccc2)o1`, 108%. To `CCOc1ccc(C(C)=O)cc1CSc1nnc(-c2ccncc2)n1CCOC` belongs 99.7%. As for `CN1CCN(c2ccc(NC(=O)c3ccc4c(c3)[nH]c(=O)n4Cc3ccc(F)cc3)cc2)CC1`, the figure is 98.7%.

In the case of `O=C(c1ccc(C(F)(F)F)cc1)C1CCCN(C(=O)c2csnn2)C1` (stereo not given), the activation (% of control) was 87.3%.

Take `COC(=O)c1cc(NC(=O)C2C3C=CC(C3)C2C(=O)O)cc(C(=O)OC)c1` (stereo not given): the activation (% of control) is 101%. As to `CCN(/N=C/c1ccccc1)c1cc(=O)n(C)c(=O)[nH]1`, the activation (% of control) is 98.7%. On to `Cc1ccc(SCC(=O)c2sc(-c3ccccc3)nc2C)cc1`, for which the activation (% of control) was 102%.

Regarding `CCOC(=O)/C(=N\Nc1ccccc1[N+](=O)[O-])c1csc(Nc2ccccc2)n1`, the activation (% of control) is 102%.

`COc1ccc(-n2cnc3cc(C(=O)NC4CCCC4)ccc32)cc1`: the activation (% of control) was 110%.

With `CCOC(=O)c1cc2c(=O)n3ccccc3nc2n(CC(C)C)c1=NC(=O)c1c(-c2c(F)cccc2Cl)noc1C`, the activation (% of control) was 89.8%.

As to `c1cnc(Nc2nc(-c3ccc4ccccc4c3)cs2)nc1`, the activation (% of control) was 164% (active).

With `C=CCNc1cnn(-c2ccc(C)cc2)c(=O)c1Cl`, the activation (% of control) is 134% (active). With `O=C(Nc1cccc(-c2nc3ncccc3o2)c1)c1ccco1`, the activation (% of control) was 98.8%. As for `S=C(Nc1cccc(Br)c1)N1CCn2cccc2C1c1cccnc1` (stereo not given), the figure is 90.5%. To `CCn1nc(C(=O)OCC(=O)N2c3ccccc3CC2C)c2ccccc2c1=O` (stereo not given) belongs 94.7%. As for `CC(C)(C)OC(=O)N/N=C/c1ccc(C(=O)O)cc1`, the figure is 104%; as for `CN(C(=O)CSc1nnnn1-c1ccccc1)C1CCCCC1`, 103%; as for `COc1ccc(C2=NN(c3nc4ccccc4s3)C(=O)C2)cc1`, 101%. In the case of `CC(C)(C)C1CCC(=NNC(=O)c2cc(-c3ccccc3)n[nH]2)CC1` (stereo not given), the activation (% of control) is 113%. As for `O=C(Oc1cccc(NC2=NS(=O)(=O)c3ccccc32)c1)c1ccncc1`, the figure is 92.7%.
